The target of this assay is T1, Zelda (Drosophila melanogaster, UniProt Q9VWC6 1319-1447).
T1 sequence: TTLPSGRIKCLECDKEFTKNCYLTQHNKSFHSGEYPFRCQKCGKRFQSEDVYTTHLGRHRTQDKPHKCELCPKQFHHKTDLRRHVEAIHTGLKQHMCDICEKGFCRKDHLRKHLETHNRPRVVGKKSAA
Nature of the assay: FP; 33 mM phosphate pH 7.0, 90 mM NaCl, 0.01% Tween 20, 0.1 mM DTT, 0.5% agarose; room temperature. The note with it: tags: N-GST (pGEX-6P-1, kept); dsDNA, one strand shown.
On to AGTTTCAGGTACC, for which the binding signal is 2.05 Kd / Kd of best base at the position. Same read-out and setting: with AATTTCGGGTACC the figure was 7.8 Kd / Kd of best base at the position; with AATTTCATGTACC, 12.8 Kd / Kd of best base at the position; with AATTTCAGGTAAC, 1.38 Kd / Kd of best base at the position. The same measure, in the same setting: with AATTTAAGGTACC the figure was 17.1 Kd / Kd of best base at the position.

With AAGTTCAGGTACC, the binding signal was 1.72 Kd / Kd of best base at the position. On to AATTTCAGGTATC, for which the binding signal is 2.16 Kd / Kd of best base at the position. Still for that read-out and setting: with AATTTCAGGGACC the figure was 12.3 Kd / Kd of best base at the position. As to AAATTCAGGTACC, the binding signal was 1.56 Kd / Kd of best base at the position. AATTTCAGGTACA: the binding signal is 2.29 Kd / Kd of best base at the position. The same measure, in the same setting: next, ACTTTCAGGTACC: 1.87 Kd / Kd of best base at the position; AATTTCAGGTTCC: 14.1 Kd / Kd of best base at the position; AATTTCAGATACC: 12.3 Kd / Kd of best base at the position.

Turning to AATATCAGGTACC, the binding signal was 1.65 Kd / Kd of best base at the position. The same measure, in the same setting: with ATTTTCAGGTACC the figure was 1.63 Kd / Kd of best base at the position; with AATTTCAGGTACG, 2.98 Kd / Kd of best base at the position; with AATTTCAGGTAGC, 1.01 Kd / Kd of best base at the position. The same measure, in the same setting: with AATTTTAGGTACC the figure was 4.6 Kd / Kd of best base at the position; with AATGTCAGGTACC, 1.84 Kd / Kd of best base at the position. With AATTTCAGGTGCC, the binding signal is 9.55 Kd / Kd of best base at the position. Consider AATTTCAAGTACC, for which the binding signal is 8.76 Kd / Kd of best base at the position. For the sequence AATCTCAGGTACC, the binding signal is 1.8 Kd / Kd of best base at the position. Still for that read-out and setting: next, AATTTGAGGTACC: 17.6 Kd / Kd of best base at the position; AATTACAGGTACC: 1.77 Kd / Kd of best base at the position. Regarding AATTTCAGGTACC, the equilibrium dissociation constant (Kd) is approximately 5.7 nM. With AACTTCAGGTACC, the binding signal was 1.86 Kd / Kd of best base at the position.

Take AATTTCAGGTCCC: the binding signal is 10.1 Kd / Kd of best base at the position.

Turning to AATTTCAGGCACC, the binding signal is 9.39 Kd / Kd of best base at the position. Same read-out and setting: next, GATTTCAGGTACC: 2.27 Kd / Kd of best base at the position.

As to AATTTCACGTACC, the binding signal was 11.7 Kd / Kd of best base at the position. Same read-out and setting: next, TATTTCAGGTACC: 1.83 Kd / Kd of best base at the position; AATTTCCGGTACC: 36.1 Kd / Kd of best base at the position; AATTGCAGGTACC: 1.37 Kd / Kd of best base at the position.

On to AATTCCAGGTACC, for which the binding signal is 1.28 Kd / Kd of best base at the position. Same read-out and setting: with AATTTCAGCTACC the figure was 15.7 Kd / Kd of best base at the position; with CATTTCAGGTACC, 1.46 Kd / Kd of best base at the position. In the case of AATTTCAGGAACC, the binding signal is 19.3 Kd / Kd of best base at the position.

With AATTTCAGTTACC, the binding signal was 9.11 Kd / Kd of best base at the position. Same read-out and setting: next, AATTTCAGGTACT: 2.11 Kd / Kd of best base at the position; AATTTCTGGTACC: 19.2 Kd / Kd of best base at the position.

One may read the Kd as the concentration at which binding is half-saturated. Read a high Kd as lower affinity.

Values taken from publication PMC5913336, “True equilibrium measurement of transcription factor-DNA binding affinities using automated polarization microscopy”.
